From ChEMBL document CHEMBL4513216, “Probing the Open Global Health Chemical Diversity Library for Multistage-Active Starting Points for Next-Generation Antimalarials” (ACS Infect Dis, 2020) come the findings set out here.

Hit rate of the full screen: of about 65,000 compounds, about 2,100 (3.2%) showed an effect of 50% or more. The median lay at about -52%. The full list was thinned out, with strong results kept by preference.

For the assay, the system named is Plasmodium falciparum. Briefly: Screen against P. falciparum Asexual Blood Stage (ABS), at 5uM. The format is functional, Dd2. The following applies: tested at 5 uM.
As to `c1ccc(O[C@@H]2CC[C@H]3[C@H]2OCCN3CC2CCOCC2)nc1`, the INHIBITION is -83.6%.

Turning to `COc1ccc(Cl)cc1CC(=O)N1CCN(CCO)CC1`, the INHIBITION is -118%.

In the case of `CC1CCN(CCNCc2cc(-c3ccccc3)cn3nnnc23)CC1`, the INHIBITION was 70.1%.

`Fc1ccc(C2(CNC3=NCCN3)CCCC2)cc1`: the INHIBITION is 83.5%.

For `O=C(c1c[nH]c(=O)c(Cl)c1)N1C[C@H]2CC[C@@H](C1)N(CC1CCC1)C2`, the INHIBITION is -110%.

Consider `CNc1nc(C(=O)N2C[C@@H]3CCN(C)[C@@H]3C2)cs1`, for which the INHIBITION is -94.9%.

As for `O=S(=O)(C1CC1)N1CCC2(CCCN(Cc3ccccn3)C2)C1` (stereo unspecified), the INHIBITION came to 12.2%.

Consider `CC(C)N(Cc1ccccn1)Cc1nc2c(cnn2C)c(=O)[nH]1`, for which the INHIBITION was found to be 74.2%.

For `c1cnc(N2CCC3(CC2)CN(CC2CC2)c2ccccc23)nc1`, the INHIBITION is 86.3%.

Turning to `CC(C)=CCN1CCC2(CC1)CC(=O)N(Cc1cc(F)cc(F)c1)C2`, the INHIBITION is recorded as 75%.

Take `COCC(=O)NC(C)Cc1ccc(Br)cc1` (stereo unspecified): the INHIBITION was 17.4%.

Take `CCN1CCN(Cc2csc(C(C)C)n2)CC1`: the INHIBITION came to -17.1%.

As for `COc1ccc(C(=O)C2CCCN(CCc3ccccc3)C2)c(OC)c1` (stereo unspecified), the INHIBITION was 71.8%.

In the case of `c1cc(COC[C@@]23CCC[C@@H]2CN(C2CCOCC2)C3)ccn1`, the INHIBITION was -24.5%.

With `Cc1nnc([C@@H]2CC[C@@H]3[C@@H](CCN3Cc3ccccn3)O2)o1`, the INHIBITION is recorded as -18%.

For `CCc1noc(C(C)N2CCNCC2)n1` (stereo unspecified), the INHIBITION is listed as -31.4%.

Take `CNC1CCN(C2CCN(c3ccc(-c4ccco4)cc3)CC2)CC1`: the INHIBITION is listed as 86.4%.

With `Cc1cc(CN2CC[C@]3(C[C@@H](OCC(=O)N(C)C)CO3)C2)no1`, the INHIBITION is -93%.

For `CCCN1CCN(C(=O)c2ccnc(N)c2)[C@H]2CS(=O)(=O)C[C@H]21`, the INHIBITION is recorded as -88.3%.

Take `Clc1ccc(COCC2CCN(Cc3ccccn3)CC2)cc1`: the INHIBITION is listed as 90.7%.

In the case of `O=C1CSC(c2ccncc2)c2c(n(C3CCOCC3)[nH]c2=O)N1` (stereo unspecified), the INHIBITION is recorded as -84.2%.

`c1cncc(OC[C@]23COC[C@H]2CN(Cc2cccs2)C3)c1`: the INHIBITION is -51.7%.

Take `CN1CCCC(CNS(=O)(=O)N2CCc3ccccc3C2)C1` (stereo unspecified): the INHIBITION is 77.4%.

With `Cc1ccc(CN2C[C@@H]3CCCO[C@@H]3[C@H](N(C)Cc3ccco3)C2)s1`, the INHIBITION was 74.2%.

For the compound `COCCN1CCC2(COCc3c(C)nc(N(C)C)nc32)C1` (stereo unspecified), the INHIBITION stood at -49.6%.

Consider `N#Cc1cccnc1NCCNC(=O)N1CCN2CCCCC2C1` (stereo unspecified), for which the INHIBITION is -90.5%.

For the compound `O=C([C@H]1CN(Cc2ccncc2)C[C@H]2OCC[C@@H]12)N1CCCCO1`, the INHIBITION is -89.5%.

Turning to `O=C(NC1CC(F)(F)C1)[C@]12COC[C@H]1CN(Cc1cccnc1)C2`, the INHIBITION is given as -63.2%.

Take `N#Cc1cnc2ccccc2c1N1CCNCC1`: the INHIBITION was -3.53%.

`O=C(c1cccnc1)N1C[C@H]2CC[C@@H](C1)N(Cc1ncc[nH]1)C2`: the INHIBITION was determined as -47.1%.

With `Fc1cnc(N2CCOC3(CCN(Cc4ccsc4)CC3)C2)nc1`, the INHIBITION came out at 81.6%.

With `CNC(=O)CCN(C)CC1(c2ccc(Br)cc2)CC1`, the INHIBITION is given as 87.3%.

For `Cc1ccsc1CN(Cc1cccnc1)C1CC(C)(C)NC(C)(C)C1`, the INHIBITION was found to be 81.4%.

Take `Fc1cccnc1O[C@@H]1CC[C@H]2[C@H]1OCCN2Cc1nccs1`: the INHIBITION is given as -91.9%.

`COCCN1CCC2(COCc3cnc(N(C)C)nc32)C1` (stereo unspecified): the INHIBITION was -35.3%.

Turning to `CC(Cn1ccnc1)NS(=O)(=O)c1ccc(C#N)c(Cl)c1` (stereo unspecified), the INHIBITION is listed as -24.8%.

Turning to `Cc1cccc(C)c1Nc1noc2c1CN(C(=O)c1c[nH]nc1C)CC2`, the INHIBITION was 93%.

As to `COCC(=O)N1C[C@H]2CNC[C@@]2(C(=O)NCc2c(C)noc2C)C1`, the INHIBITION is -53.3%.

For `CCc1c(C)[nH]c(C2(N)CCCCC2)nc1=O`, the INHIBITION stood at -26.9%.

Take `Cc1ccc(N2CCO[C@H]3CN(Cc4nccs4)C[C@H]32)nn1`: the INHIBITION is on record as -168%.

For `c1cc2c(cc1C1(CNC3=NCCN3)CCCC1)OCCO2`, the INHIBITION is recorded as 81.1%.

`Cc1ccc(CN(CCCn2ccnc2)Cc2c(F)cccc2F)s1`: the INHIBITION stood at 81.5%.

As to `c1cc(CN2C[C@@H]3OCCN(CCN4CCCC4)[C@@H]3C2)ccn1`, the INHIBITION was -104%.

For `COc1cc(CNC(C)Cn2cccn2)cc(OC)c1OC` (stereo unspecified), the INHIBITION is on record as -12.2%.

Regarding `Cn1nc(-c2cccs2)cc1[C@H]1CN2CC[C@H]1C[C@@H]2CNS(C)(=O)=O`, the INHIBITION is -60.1%.

Regarding `Cn1cc(CNC2CC3(CCN(CC4CC4)CC3)c3ccccc32)cn1` (stereo unspecified), the INHIBITION was 87.6%.

Consider `COc1ccc2c(ccn2CCN)c1`, for which the INHIBITION was found to be 26.1%.

Consider `O=C(c1ccccc1)N1CCOC2CNCC[C@H]21` (stereo partly specified), for which the INHIBITION was -28.1%.

For the compound `Cc1cnn(CC(C)NCc2cccc(C#N)c2)c1` (stereo unspecified), the INHIBITION is on record as -41.8%.

Take `Cc1noc(C)c1CN(C)C(=O)C1CCCCN1CC(C)C` (stereo unspecified): the INHIBITION is 21.5%.

For `CCCS(=O)(=O)N1CCN(CCOC)c2nc(C)ccc2C1`, the INHIBITION is recorded as -87%.

For the compound `Cc1cc(CN2CCN3C[C@H](c4ccccc4)[C@@H](CO)[C@H]3C2)on1`, the INHIBITION was -81.4%.

Take `Cc1ccc(CN2C[C@H]3OC(=O)N(Cc4ccccn4)[C@H]3C2)o1`: the INHIBITION is recorded as -74.6%.

For `CS(=O)(=O)NC[C@H]1OC[C@@H]2CN(Cc3cccnc3)CC[C@@H]21`, the INHIBITION was -58.6%.

Take `CCC1CCCN(Cc2nc(N)c3ccccc3n2)C1` (stereo unspecified): the INHIBITION was 74%.

With `CN(C)C(=O)[C@@H]1CC[C@@H]2[C@@H](CCN2Cc2ccccn2)O1`, the INHIBITION is -97.6%.

For the compound `c1cc(COC[C@H]2CCC[C@]23CNCCO3)ccn1`, the INHIBITION turned out to be 14.9%.

As for `Cn1cc(CN2C[C@H]3CCC[C@@H](CNc4ncccn4)[C@H]3C2)cn1`, the INHIBITION was -87.3%.

Turning to `NC(CC1CCCCC1)c1ccccc1` (stereo unspecified), the INHIBITION is 55.4%.

Regarding `CCS(=O)(=O)N1CCC2(C1)C(=O)N(C)CCN2Cc1ccncc1` (stereo unspecified), the INHIBITION is -177%.

As for `CCC1CN(CC(=O)NCCN2CCCCCC2)c2ccccc2S1` (stereo unspecified), the INHIBITION was determined as 73.8%.

For the compound `O=C(Nc1ccccc1)[C@H]1CN2CCC1C[C@@H]2Cn1cc(CO)nn1` (stereo partly specified), the INHIBITION is reported as -50.4%.

Regarding `c1cc(CN2CC[C@H]3C[C@H](c4nc(C5CC5)cs4)O[C@@H]3C2)ccn1`, the INHIBITION was -49.9%.

For the compound `Cc1cc(CN(C)C(=O)CN2CCCC2=O)no1`, the INHIBITION is given as -32.3%.

`CN1CCC(N(C)C[C@H]2CC[C@@H](Cc3ccc4occc4c3)O2)CC1`: the INHIBITION is 85.8%.

As for `Cc1ccc(C)c(OCCNC(=O)[C@@H]2CCCCN2)c1`, the INHIBITION came out at 79.4%.

Consider `O=C(Cc1c(F)cccc1F)N1CCN(CC(=O)N2CCCC2)CC1`, for which the INHIBITION is -130%.

On to `CC(Cn1cncn1)NCc1n[nH]c2c1CCCCC2` (stereo unspecified), for which the INHIBITION is given as -49.3%.

`CC(=O)C1(c2ccccc2)CCN(C(=O)C2CNCCO2)CC1` (stereo unspecified): the INHIBITION is on record as -81.4%.

Regarding `CN(C)CCN1CCN(Cc2cccs2)Cc2cccnc21`, the INHIBITION was 77.1%.

`COc1cc(C(=O)NCC2(N(C)C)CCN(C)CC2)c2ccccc2n1`: the INHIBITION was found to be 73.6%.

Take `Cc1noc(C)c1CC(=O)N1CCCN(Cc2cscn2)CC1`: the INHIBITION turned out to be 63.9%.

Consider `CN(C)CCN1CCCC12CCCN(C(=O)c1cccnc1)C2` (stereo unspecified), for which the INHIBITION came out at -10.1%.

Take `CN(Cc1cccnc1)[C@@H]1CN(CC2CC2)[C@@H]2CCCO[C@H]12`: the INHIBITION turned out to be -1.12%.

With `Cc1noc(C)c1CN1C[C@H](OCC2CC2)[C@H]2OCCC[C@H]21`, the INHIBITION is given as -58%.

In the case of `CC[C@H](C)[C@@H](CO)NC(C)Cc1ccccc1F` (stereo partly specified), the INHIBITION is reported as 49.7%.

Turning to `C=Cn1cc(CN2CCN(CC3(c4ccccc4)CC3)CC2)c(C)n1`, the INHIBITION came to 72.4%.

Take `CC(C)CN1CCC2(CCCNC2)C1=O` (stereo unspecified): the INHIBITION was 10.8%.

For the compound `CC(C)(C)n1cc(C2=CCN(CCc3ccccc3)CC2)cn1`, the INHIBITION came out at 68%.

Turning to `Cn1ncc(NCc2cccc(OCC(F)(F)F)c2)c(Cl)c1=O`, the INHIBITION is -44.7%.

`Cc1nc(CN2CCCC(NCCc3ccccc3Cl)C2)no1` (stereo unspecified): the INHIBITION is 82.3%.

For the compound `COc1ccnc(CN2CCCC(CCc3ccc(F)cc3)C2)c1OC` (stereo unspecified), the INHIBITION is recorded as 88.9%.

As for `Cc1nc2sccn2c1CN(CCCN(C)C)Cc1ccco1`, the INHIBITION is 86.2%.

Regarding `CS(=O)(=O)N1CCC2(CCCN(Cc3ccccn3)C2)CC1`, the INHIBITION was -200%.

`c1ccc(CN2CCOC3CNCC[C@H]32)cc1` (stereo partly specified): the INHIBITION is 23.5%.

Consider `CCn1cc(CN2CCCN(C(=O)Cc3cccs3)CC2)cn1`, for which the INHIBITION is on record as -85.9%.

`CC(Cn1cccn1)NCCS(=O)(=O)c1ccccc1` (stereo unspecified): the INHIBITION is reported as -87.3%.

As for `Cc1ccccc1C1(C(=O)NCCN2CCC(C)CC2)CCOCC1`, the INHIBITION amounted to 85.3%.

Regarding `CC(C)N(CCNC(=O)c1[nH]nc2ccc(I)cc12)C(C)C`, the INHIBITION stood at 86.9%.

With `CCN1CCC2(CC1)CC(NCc1cccs1)c1ccccc1O2` (stereo unspecified), the INHIBITION is given as 85.8%.

`O=C(Cc1ccncc1)N1C[C@@H]2CC[C@H]1CN(Cc1cccnc1)C2`: the INHIBITION came out at 10.9%.

As to `Cc1noc(C)c1CN1CCN(C)c2ncccc2C1`, the INHIBITION worked out at -31.9%.

As for `CCN1c2ccc(-c3cncn3CC(=O)NC(C)(C)C)cc2CC1C` (stereo unspecified), the INHIBITION was found to be 73.2%.

As for `CC(C)C(=O)N1C[C@H]2CCCN[C@H]2C1`, the INHIBITION is reported as 28.1%.

`CC(=O)N1CCC2(CCN(CC(C)C)C2)C1` (stereo unspecified): the INHIBITION was -17.7%.

`Cn1cc(N2CCC3(CCN(Cc4cccnc4)C3)C2=O)cn1` (stereo unspecified): the INHIBITION is given as -35.8%.

Consider `CO[C@@H]1CCN(c2ncc(F)cn2)[C@@H]2CN(CC3CC3)C[C@@H]21`, for which the INHIBITION is 6.1%.

Consider `Cn1cc(CN2CC[C@]3(C[C@H](Oc4ccccn4)CO3)C2)cn1`, for which the INHIBITION was determined as -20.3%.

For `O=C(N[C@H]1COC[C@@H]1N1CCCC1)c1csc(Cc2ccccc2)n1`, the INHIBITION was -21.2%.

As to `Cc1cccnc1CN(C)CC1(O)CCCN(CC2CCCCC2)C1=O` (stereo unspecified), the INHIBITION worked out at 44.3%.

As to `CCN1CCCC1CN(CCN(C)C)S(=O)(=O)c1ccccc1C#N` (stereo unspecified), the INHIBITION was determined as 79.6%.
